# From PubChem BioAssay (Tox21)
# Results filed as inconclusive are left out. Active and inactive are the calls of the source. Calls come from the whole dose curve.
# Assay: qHTS assay for small molecule agonists of the p53 signaling pathway - cell viability (AID 651633);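 note: p53RE-bla HCT reporter cells with a stable beta-lactamase p53 reporter; nearly all actives have a fitted effect of over 30% in size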
# Settings: p53RE-bla HCT-116 viability, ATP luminescence, 16 h; series mostly up to 83.3 µM; activity change, negative = cytotoxicity: at the top concentration
# Description: National Center for Advancing Translational Sciences [NCATS]
# NIH Chemical Genomics Center [NCGC]
# U.S. Environmental Protection Agency [EPA]
# National Institutes of Environmental Health Sciences [NIEHS]
# National Toxicology Program [NTP]
# U.S. Food and Drug Administration [FDA]
# p53, a tumor suppressor protein, is activated following cellular insult, including DNA damage and other cellular stresses. The activation of p53 regulates cell fate by inducing DNA repair, cell cycle arrest, apoptosis, or cellular senescence. The activation of p53, therefore, is a good indicator of DNA damage and other cellular stresses. […] The activation of the reporter gene under culture conditions can be detected by fluorescence intensity. This cell line was used to screen the Tox21 compound library in a 1536-well plate format and to identify agonists that activate the p53 signaling pathway.
# Tox21 Assay Protocol Summary:
# The p53RE-bla cells were dispensed at 4,000 cells/5 ul/well in 1536-well black wall/clear bottom plates using a Multidrop dispenser. After the assay plates were incubated at a 37 C/5% CO2 incubator for 5 hours, 23 nL of compounds dissolved in DMSO, positive controls or DMSO only was transferred to the assay plate by a pin tool. The plates were incubated at 37 C for 16 hours. After 1 uL of LiveBLAzerTM B/G FRET substrate was added using a Flying Reagent Dispenser, the plates were incubated at room temperature for 2 hours, and fluorescence intensity was measured by an Envision plate reader.
# For cell viability readout that measures cytotoxicity, 4 ul/well of CellTiter-Glo reagent was added into the assay plates using a Flying Reagent Dispenser. After 30 min incubation at room temperature, the luminescence intensity in the plates was measured using a ViewLux plate reader.
# % is set by controls: 0 for no effect and ±100 for the full control effect.
SMILES,"activity change, negative = cytotoxicity",outcome
N=C(N)c1ccc(OCCCOc2ccc(C(=N)N)cc2)cc1,-16.5% (inactive),–
Nc1c2c(nc3ccccc13)CCCC2O (stereo not given),14.2% (inactive),–
FC1(F)C(F)(F)C(F)(F)C2(F)C(F)(F)C(F)(F)C(F)(F)C(F)(F)C2(F)C1(F)F (stereo not given),8.77% (inactive),–
CC(C)(C)c1nnc(NS(=O)(=O)c2ccccc2)s1,13% (inactive),–
CC(C)=CCCC(C)CC(=O)O (stereo not given),-3.9% (inactive),–
CN(C)CCCN1c2ccccc2CCc2ccc(Cl)cc21,-17.7% (inactive),–
Nc1cc(=O)[nH]c(N)n1,8.71% (inactive),–
CC(C)(c1ccc(O)cc1)c1ccc(O)cc1,9.27% (inactive),–
CC(C)c1cc2c(cc1S(=O)(=O)O)[C@@]1(C)CCC[C@@](C)(C(=O)O)[C@@H]1CC2,3.83% (inactive),–
Nc1c[n+](N2CCOCC2)no1,22.7% (inactive),–
COc1c(N2C[C@@H]3CCCN[C@@H]3C2)c(F)cc2c(=O)c(C(=O)O)cn(C3CC3)c12,–,inactive
CCCN(CCC)CCc1cccc2c1CC(=O)N2,-9.09% (inactive),–
COCCc1ccc(OCC(O)CNC(C)C)cc1 (stereo not given),–,inactive
CC(C)(O)C#CC(C)(C)O,9.74% [at 95.3 µM] (inactive),–
CC[N+](C)(C)c1cccc(O)c1,19.7% [at 39.1 µM] (inactive),–
Oc1ccc(C2CNCCc3c2cc(O)c(O)c3Cl)cc1 (stereo not given),14.3% (inactive),–
NCCCNCCSP(=O)(O)O,10.3% (inactive),–
N[C@H]1CN(c2c(F)cc3c(=O)c(C(=O)O)cn(C4C[C@H]4F)c3c2Cl)CC12CC2 (stereo not given in full),8% (inactive),–
OC[C@]1(O)OC[C@@H](O)[C@H](O)[C@@H]1O,–,inactive
FC(F)OC(Cl)C(F)(F)F (stereo not given),17.5% (inactive),–

SMILES,"activity change, negative = cytotoxicity",outcome
Cc1cc2c(cc1S(N)(=O)=O)S(=O)(=O)CCC2,19.3% [at 39.1 µM] (inactive),–
N=C(N)c1ccccc1,12.8% (inactive),–
NC(=O)c1cn(Cc2c(F)cccc2F)nn1,1.7% (inactive),–
C[C@](N)(Cc1ccc(O)cc1)C(=O)O,13.1% (inactive),–
N[C@@H](C(=O)N[C@@H]1C(=O)N2C(C(=O)O)=C(Cl)CS[C@H]12)c1ccccc1,-4.71% (inactive),–
CN(C(=O)c1c(O)c2ccccc2n(C)c1=O)c1ccccc1,4.46% (inactive),–
CCOC(=O)Nc1ccc(NCc2ccc(F)cc2)nc1N,–,inactive
CCCCCCCCCCCCCC=O,18.4% [at 8.08 µM] (inactive),–
COc1cc(C(=O)N2CCCCCCC2)cc(OC)c1OC,4.74% (inactive),–
CCC(=O)OC(C)c1ccccc1 (stereo not given),-17.8% (inactive),–
CO/N=C(/C(=O)N[C@@H]1C(=O)N2C(C(=O)OCOC(=O)C(C)(C)C)=C(C)CS[C@H]12)c1csc(N)n1,16.2% (inactive),–
Cc1ccc(Cl)cc1Cl,9.47% (inactive),–
C[N+](C)(C)CCCCCC[N+](C)(C)C,3.31% (inactive),–
CN(C)CCCSc1ccccc1NC(=O)/C=C/c1ccccc1,11% (inactive),–
CCOC(=O)C(=O)OCC,-6.01% (inactive),–
CS(=O)(=O)O,19% [at 95.3 µM] (inactive),–
C=C(C)C(=O)OCCCCCCCC(C)C,-3.31% [at 95.3 µM] (inactive),–
CCCCNC(=O)NCCCC,17.6% (inactive),–
CCOC(=O)c1cccc(N)c1,-13.1% (inactive),–
N=c1nc(N2CCCCC2)cc(N)n1O,10.5% (inactive),–
